{"source": "PubChem BioAssay (NCI)", "note": "About 83,000 compounds went through this panel and 20% of them were active in at least one assay; those are over-represented in the sample as a whole.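 Cells were grown in 96-well plates and exposed to the test compound at a single concentration for 48 hours; results are reported as percent growth, with values below 10 considered active.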 Active and inactive are the calls of the source."}
{"tested_on": "MDA-MB-435 melanoma", "assay": "NCI-60 one-dose screen, 48 h (100 = growth as untreated, 0 = no growth, -100 = all killed)", "settings": "10 µM unless noted"}
{"compound": "CC(C)c1[nH]ncc1-c1nc2ccc3[nH]ncc3c2c2c1CCCC2", "growth": "53.8% (inactive)"}
{"compound": "Cc1cc(-c2nnc(/C=C/c3ccc4c(c3)OCO4)o2)n[nH]1", "growth": "-25.4% (active)"}
{"compound": "CCN(CC)CCCCCCCNc1cc(OC)cc2c(C)ccnc12", "growth": "98.6% (inactive)"}
{"compound": "CCCc1n(Cc2ccc3ccccc3n2)cc[n+]1Cc1ccc2ccccc2n1", "growth": "7.6% (active)"}
{"compound": "COc1ccc(/C=C2\\N=C(c3cccnc3)N(c3ccccc3)NC2=O)cc1", "growth": "97.3% (inactive)"}
{"compound": "COc1ccc(Sc2[nH]c(C=O)c3ccccc23)cc1", "growth": "-0.922% (active)"}
{"compound": "COc1ccc(-n2nc(C(=O)NCC(=O)Nc3nc4cc(OC)ccc4s3)c3ccccc3c2=O)cc1", "growth": "42.5% (inactive)"}
{"compound": "CCCCN(CCCC)CCCN=c1nc2c(c(N)n1-c1ccccc1)c(=S)n(-c1ccccc1)c(=S)n2-c1ccccc1", "growth": "-100% (active)"}
{"compound": "O=C(/C=C/c1ccccc1)C(Br)C(Br)c1ccccc1", "note": "(stereo not drawn)", "growth": "-68.7% (active)"}
{"compound": "COc1ccc(Nc2ncccc2C(=O)NCc2cn(Cc3cc(OC)cc(OC)c3)nn2)cc1", "growth": "106% (inactive)"}
{"compound": "CN(C)c1ccc(C(c2ccccc2)c2ccc(N(C)C)cc2)cc1", "growth": "97% (inactive)"}
{"compound": "COc1ccc(/C(=C\\c2cc(OC)c(OC)c(OC)c2)C(=O)N2CCNCC2)cc1", "growth": "98.2% (inactive)"}
{"compound": "CC(=O)c1ccc(Nc2nc(Cl)nc(Oc3c(Cl)cccc3Cl)n2)cc1", "growth": "89.9% (inactive)"}
{"compound": "COc1cc2nccc(Oc3ccc(NC(=O)C4(C(=O)Nc5ccc(F)cc5)CC4)cc3)c2cc1Oc1ccc(N)cn1", "growth": "3.34% (active)"}
{"compound": "N#Cc1nc(-c2ccc(Cl)cc2)cc(-c2ccc(Nc3nc(N4CCCCC4)nc(N4CCCCC4)n3)cc2)c1N", "growth": "106% (inactive)"}
{"compound": "Cc1ccccc1CNc1ncnc2[nH]ncc12", "growth": "90.3% (inactive)"}
{"compound": "CN(C)CCOc1nc2c3ccncc3cc(-c3cccc(Cl)c3)c2c2cnccc12", "growth": "30% (inactive)"}
{"compound": "Cc1ccc(C2CC(c3cccs3)=NN2c2ccc(S(N)(=O)=O)cc2)s1", "note": "(stereo not drawn)", "growth": "80.8% (inactive)"}
{"compound": "CN=C1C=C/C(=N/N=c2/ccn(O)cc2C)C=C1C", "growth": "102% (inactive)"}
{"compound": "Oc1[nH]c2ccccc2c1/C=c1/ccc2c(c1)N=C(c1ccc(C(F)(F)F)cc1)N=2", "growth": "32.5% (inactive)"}
{"compound": "Clc1ccc(Nc2ncnc3c2sc2ncccc23)cc1", "growth": "36.2% (inactive)"}
{"compound": "Nc1nc(N)c2cc(Sc3ccc(Cl)cc3)ccc2n1", "growth": "28.6% (inactive)"}
{"compound": "CCN(C(=O)Nc1cccc2ccccc12)c1ccccc1", "growth": "105% (inactive)"}
{"compound": "CCN(CC)CCCC(C)Nc1cnc(C(=O)Nc2ccc(Cl)c3cccnc23)cn1", "note": "(stereo not drawn)", "growth": "-57.8% (active)"}
{"compound": "C/C(=N\\NC(=S)Nc1ccccc1)c1ccccn1", "growth": "59.6% (inactive)"}
{"compound": "C[C@]12CCc3nc(Nc4ccc(O)cc4)sc3C1=CC[C@@H]1[C@@H]2CC[C@]2(C)/C(=N/NC(N)=S)CC[C@@H]12", "growth": "-68.5% (active)"}
{"compound": "CC1(C)C(N(O)C(=O)Nc2ccc(Cl)cc2)N(c2ccc(Cl)cc2)C(=O)N1CC(=O)N/N=C/C=C/c1ccc([N+](=O)[O-])o1", "note": "(stereo not drawn)", "growth": "-15.3% (active)"}
{"compound": "COc1ccc(C(=O)c2c(N)nc3n2CCCC3)cc1OC", "growth": "104% (inactive)"}
{"compound": "Fc1ccc2c(CN3CCO[C@H](COc4cccc(Cl)c4)C3)c[nH]c2c1", "growth": "50% (inactive)"}
{"compound": "CC(=O)c1c(C)nc(-c2cc(C)cc(Cl)c2)nc1-c1cccc(Oc2ccccc2)c1", "growth": "-4.76% (active)"}
{"compound": "FC(F)(F)c1ccc(/C=N/Nc2nnc3n2N=C(c2ccc(Cl)cc2)CS3)cc1", "growth": "70.8% (inactive)"}
{"compound": "O=C1/C(=C\\c2cccn2C(=O)c2ccccc2)c2ccccc2N1c1c(Cl)cccc1Cl", "growth": "33.8% (inactive)"}
{"compound": "Cc1ccc(S(=O)(=O)NC(CCC(=O)Nc2ccc(Cl)cc2)C(=O)Nc2ccc(Cl)cc2)cc1", "note": "(stereo not drawn)", "growth": "38.4% (inactive)"}
{"compound": "CNC(=O)c1cc(Oc2ccc(NC(=O)c3nc(S(C)(=O)=O)n(C)c3-c3ccc(F)cc3)cc2)ccn1", "growth": "79.4% (inactive)"}
{"compound": "Nc1c(C(=O)c2ccc(Br)cc2)sc2nc3c(cc12)CCCC3", "growth": "49.9% (inactive)"}
{"compound": "CCCCn1cnc(-c2cc(-c3ccccc3)cc(C(F)(F)F)c2)n1", "growth": "105% (inactive)"}
{"compound": "COCCCNCC(=O)Nc1c(C)cccc1C", "growth": "112% (inactive)"}
{"compound": "COc1ccc(/C(=C\\c2ccc3c(c2)OCO3)C(=O)Nc2nc3ccccc3s2)cc1", "growth": "99.1% (inactive)"}
{"compound": "COc1ccc2[nH]c(O)c(/C=c3/ccc4c(c3)N=C(c3ccc(C(F)(F)F)cc3)N=4)c2c1", "growth": "76.5% (inactive)"}
{"tested_on": "SW-620 colon", "assay": "NCI-60 one-dose screen, 48 h (100 = growth as untreated, 0 = no growth, -100 = all killed)", "settings": "10 µM unless noted"}
{"compound": "CC(C)c1[nH]ncc1-c1nc2ccc3[nH]ncc3c2c2c1CCCC2", "growth": "15.9% (inactive)"}
{"compound": "Cc1cc(-c2nnc(/C=C/c3ccc4c(c3)OCO4)o2)n[nH]1", "growth": "25.5% (inactive)"}
{"compound": "CCN(CC)CCCCCCCNc1cc(OC)cc2c(C)ccnc12", "growth": "88.6% (inactive)"}
{"compound": "CCCc1n(Cc2ccc3ccccc3n2)cc[n+]1Cc1ccc2ccccc2n1", "growth": "36.7% (inactive)"}
{"compound": "COc1ccc(/C=C2\\N=C(c3cccnc3)N(c3ccccc3)NC2=O)cc1", "growth": "92.3% (inactive)"}
{"compound": "COc1ccc(Sc2[nH]c(C=O)c3ccccc23)cc1", "growth": "16.1% (inactive)"}
{"compound": "COc1ccc(-n2nc(C(=O)NCC(=O)Nc3nc4cc(OC)ccc4s3)c3ccccc3c2=O)cc1", "growth": "47.6% (inactive)"}
{"compound": "CCCCN(CCCC)CCCN=c1nc2c(c(N)n1-c1ccccc1)c(=S)n(-c1ccccc1)c(=S)n2-c1ccccc1", "growth": "-100% (active)"}
{"compound": "O=C(/C=C/c1ccccc1)C(Br)C(Br)c1ccccc1", "note": "(stereo not drawn)", "growth": "-53.1% (active)"}
{"compound": "COc1ccc(Nc2ncccc2C(=O)NCc2cn(Cc3cc(OC)cc(OC)c3)nn2)cc1", "growth": "105% (inactive)"}
{"compound": "CN(C)c1ccc(C(c2ccccc2)c2ccc(N(C)C)cc2)cc1", "growth": "93.4% (inactive)"}
{"compound": "COc1ccc(/C(=C\\c2cc(OC)c(OC)c(OC)c2)C(=O)N2CCNCC2)cc1", "growth": "97.6% (inactive)"}
{"compound": "CC(=O)c1ccc(Nc2nc(Cl)nc(Oc3c(Cl)cccc3Cl)n2)cc1", "growth": "88.6% (inactive)"}
{"compound": "COc1cc2nccc(Oc3ccc(NC(=O)C4(C(=O)Nc5ccc(F)cc5)CC4)cc3)c2cc1Oc1ccc(N)cn1", "growth": "36.8% (inactive)"}
{"compound": "N#Cc1nc(-c2ccc(Cl)cc2)cc(-c2ccc(Nc3nc(N4CCCCC4)nc(N4CCCCC4)n3)cc2)c1N", "growth": "99.3% (inactive)"}
{"compound": "Cc1ccccc1CNc1ncnc2[nH]ncc12", "growth": "114% (inactive)"}
{"compound": "CN(C)CCOc1nc2c3ccncc3cc(-c3cccc(Cl)c3)c2c2cnccc12", "growth": "27.4% (inactive)"}
{"compound": "Cc1ccc(C2CC(c3cccs3)=NN2c2ccc(S(N)(=O)=O)cc2)s1", "note": "(stereo not drawn)", "growth": "97.8% (inactive)"}
{"compound": "CN=C1C=C/C(=N/N=c2/ccn(O)cc2C)C=C1C", "growth": "98.5% (inactive)"}
{"compound": "Oc1[nH]c2ccccc2c1/C=c1/ccc2c(c1)N=C(c1ccc(C(F)(F)F)cc1)N=2", "growth": "63.7% (inactive)"}
{"compound": "Clc1ccc(Nc2ncnc3c2sc2ncccc23)cc1", "growth": "46.6% (inactive)"}
{"compound": "Nc1nc(N)c2cc(Sc3ccc(Cl)cc3)ccc2n1", "growth": "25.8% (inactive)"}
{"compound": "CCN(C(=O)Nc1cccc2ccccc12)c1ccccc1", "growth": "107% (inactive)"}
{"compound": "CCN(CC)CCCC(C)Nc1cnc(C(=O)Nc2ccc(Cl)c3cccnc23)cn1", "note": "(stereo not drawn)", "growth": "0.619% (active)"}
{"compound": "C/C(=N\\NC(=S)Nc1ccccc1)c1ccccn1", "growth": "35% (inactive)"}
{"compound": "C[C@]12CCc3nc(Nc4ccc(O)cc4)sc3C1=CC[C@@H]1[C@@H]2CC[C@]2(C)/C(=N/NC(N)=S)CC[C@@H]12", "growth": "-62% (active)"}
{"compound": "CC1(C)C(N(O)C(=O)Nc2ccc(Cl)cc2)N(c2ccc(Cl)cc2)C(=O)N1CC(=O)N/N=C/C=C/c1ccc([N+](=O)[O-])o1", "note": "(stereo not drawn)", "growth": "-15.7% (active)"}
{"compound": "COc1ccc(C(=O)c2c(N)nc3n2CCCC3)cc1OC", "growth": "101% (inactive)"}
{"compound": "Fc1ccc2c(CN3CCO[C@H](COc4cccc(Cl)c4)C3)c[nH]c2c1", "growth": "59.7% (inactive)"}
{"compound": "CC(=O)c1c(C)nc(-c2cc(C)cc(Cl)c2)nc1-c1cccc(Oc2ccccc2)c1", "growth": "25.7% (inactive)"}
{"compound": "FC(F)(F)c1ccc(/C=N/Nc2nnc3n2N=C(c2ccc(Cl)cc2)CS3)cc1", "growth": "77.6% (inactive)"}
{"compound": "O=C1/C(=C\\c2cccn2C(=O)c2ccccc2)c2ccccc2N1c1c(Cl)cccc1Cl", "growth": "30% (inactive)"}
{"compound": "Cc1ccc(S(=O)(=O)NC(CCC(=O)Nc2ccc(Cl)cc2)C(=O)Nc2ccc(Cl)cc2)cc1", "note": "(stereo not drawn)", "growth": "31.1% (inactive)"}
{"compound": "CNC(=O)c1cc(Oc2ccc(NC(=O)c3nc(S(C)(=O)=O)n(C)c3-c3ccc(F)cc3)cc2)ccn1", "growth": "72.1% (inactive)"}
{"compound": "Nc1c(C(=O)c2ccc(Br)cc2)sc2nc3c(cc12)CCCC3", "growth": "105% (inactive)"}
{"compound": "CCCCn1cnc(-c2cc(-c3ccccc3)cc(C(F)(F)F)c2)n1", "growth": "96% (inactive)"}
{"compound": "COCCCNCC(=O)Nc1c(C)cccc1C", "growth": "114% (inactive)"}
{"compound": "COc1ccc(/C(=C\\c2ccc3c(c2)OCO3)C(=O)Nc2nc3ccccc3s2)cc1", "growth": "108% (inactive)"}
{"compound": "COc1ccc2[nH]c(O)c(/C=c3/ccc4c(c3)N=C(c3ccc(C(F)(F)F)cc3)N=4)c2c1", "growth": "86.4% (inactive)"}
